# Screens from PubChem.
# Avidin fluor = avidin bead compound fluorescence profile; fluorescence (KMESF) at 10 µM; 0.38% of 220,000 active; Avidin beads, compound fluorescence 488/530 nm, flow cytometry; hits give high values; in the data active means fluorescence above about 47
# RGS4-Gao reg = modulates binding of RGS4 to human Galphao | Multiplexed bead flow cytometry; actives lie on both sides | binding response (% of control), % at 10 µM | 0.33% of 220,000 active; in the data active means binding response below about 49% or above about 150%; inactive means in between;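 further: fluorescent Galphao activated with aluminum fluoride binding bead-coupled RGS4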
# Target sequence (P09471 whole entry, looked up): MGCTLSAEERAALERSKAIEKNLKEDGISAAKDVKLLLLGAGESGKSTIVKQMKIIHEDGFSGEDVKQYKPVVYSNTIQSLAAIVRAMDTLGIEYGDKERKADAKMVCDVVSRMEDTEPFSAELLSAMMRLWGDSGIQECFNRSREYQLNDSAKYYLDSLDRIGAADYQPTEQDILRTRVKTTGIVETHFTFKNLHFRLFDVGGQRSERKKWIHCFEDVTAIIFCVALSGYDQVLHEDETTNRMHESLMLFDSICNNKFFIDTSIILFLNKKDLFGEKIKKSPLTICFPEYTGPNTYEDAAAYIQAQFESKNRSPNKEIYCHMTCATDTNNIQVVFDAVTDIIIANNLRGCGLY
# GSH fluor = GSH bead compound fluorescence profile; GSH beads flow cytometry, compound fluorescence 488/530 nm; hits give high values; fluorescence (KMESF) at 10 µM; 0.25% of 190,000 active; in the data active means fluorescence above about 89;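 further: glutathione beads carrying GST-tagged Bcl family fusion proteins plus one bare bead set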
# RGS8-Gao = human RGS8-Galphao interaction regulation | P09471 | response (percent of control binding), % at 10 µM | multiplexed bead flow cytometry, RGS8-Galphao binding; actives lie on both sides | 0.34% of 220,000 active; in the data active means response below about 60% or above about 140%; inactive means in between;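 further: Galphao activated as the GDP aluminium fluoride complex binding bead-coupled RGS8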
# RGS7-Gao = modulates binding of RGS7 to human Galphao; P09471; Multiplexed bead flow cytometry; actives lie on both sides; binding response (% of control), % at 10 µM; 0.35% of 220,000 active; AID 1439; in the data active means binding response below about 49% or above about 150%; inconclusive means no clear call, values can overlap the other calls; inactive means in between;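 further: fluorescent Galphao held in activated GDP-AlF4 state binding bead-coupled RGS7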
# RGS16-Gao = RGS16-Galphao interaction regulator (human); O15492+P09471; 0.38% of 220,000 active; AID 1441; binding response (% of control), % at 10 µM; bead-based flow cytometry RGS16-Galphao binding, fluorescence; actives lie on both sides;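 further: Galphao activated by GDP with aluminum fluoride before binding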
# Target sequence (O15492 whole entry, looked up): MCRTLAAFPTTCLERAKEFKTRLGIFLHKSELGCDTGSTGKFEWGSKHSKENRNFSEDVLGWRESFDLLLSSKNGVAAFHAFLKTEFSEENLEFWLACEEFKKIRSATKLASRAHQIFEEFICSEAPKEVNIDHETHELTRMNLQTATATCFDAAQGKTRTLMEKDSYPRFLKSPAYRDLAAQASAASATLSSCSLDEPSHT
# Target sequence (P09471 whole entry, looked up): as the sequence (P09471 whole entry, looked up) above
# RGS-Gao = RGS4-Galphao interaction regulator (human); multiplexed bead flow cytometry, RGS–Galpha-o binding; shares compounds with RGS16-Gao; RGS4–Galpha-o binding response, % at 10 µM; 99% of 1,600 active;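 further: fluorescently labeled Galpha-o bound to GDP with aluminium fluoride binding biotinylated RGS beads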
# Biotin-avidin = biotin-avidin bead binding disruption counter-screen. shares compounds with RGS16-Gao. streptavidin beads, fluorescein-biotin binding, flow cytometry. inhibition, % at 10 µM. 1,700 tested, under 10 active;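 active means inhibition above 50%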;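 further: median green fluorescence of gated singlet beads compared with DMSO control wells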
# RGS8-Gao single = confirmation of regulators of human RGS8-Galphao interaction; 3% of 1,700 active; shares compounds with RGS16-Gao; bead-based flow cytometry RGS8-Galphao binding, fluorescence; actives lie on both sides; binding response (% of control), % at 10 µM; in the data active means binding response below about 72% or above about 130%; inactive means in between;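 further: Galphao activated as GDP AlF4 complex before binding bead RGS8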
# RGS7-Gao single = confirmation of regulators of human RGS7-Galphao interaction; shares compounds with RGS16-Gao; bead-based flow cytometry RGS7-Galphao binding; actives lie on both sides; response (percent of control binding), % at 10 µM; 7.8% of 1,700 active; AID 1837; in the data active means response below about 75% or above about 130%; inactive means in between;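 further: fluorescent Galphao activated with GDP and aluminum fluoride binding bead-coupled RGS7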
# RGS16-Gao conf = RGS16-Galphao interaction regulation, single point confirmation. response (% of control binding), % at 10 µM. bead-based flow cytometry, RGS16-Galphao binding; actives lie on both sides. 4% of 1,700 active. shares compounds with RGS16-Gao; in the data active means response below about 74% or above about 130%; inactive means in between;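 further: Galphao activated as the GDP aluminium fluoride complex binding bead-coupled RGS16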
# RGS4-Gao confirm = confirmation of regulators of human RGS4-Galphao interaction. shares compounds with RGS16-Gao. RGS4-Galphao binding, multiplexed bead flow cytometry; actives lie on both sides. AID 1840. binding response (% of control), % at 10 µM. 4% of 1,700 active; in the data active means binding response below about 74% or above about 130%; inactive means in between
# RGS19-Gao conf = confirmation of regulators of human RGS19-Galphao interaction. 5% of 1,700 active. shares compounds with RGS16-Gao. response (percent of control binding), % at 10 µM. bead-based flow cytometry RGS19-Galphao binding; actives lie on both sides; in the data active means response below about 50% or above about 160%; inactive means in between
# A number is an active result; i = inactive; ? = inconclusive; nt = not tested or not shown; [ ] = dose if it differs, or a comment. An excerpt weighted towards active compounds, which were near 1.2% of everything screened. Unless noted, how the calls were made is not given here.
SMILES,Avidin fluor,RGS4-Gao reg,GSH fluor,RGS8-Gao,RGS7-Gao,RGS16-Gao,RGS-Gao,Biotin-avidin,RGS8-Gao single,RGS7-Gao single,RGS16-Gao conf,RGS4-Gao confirm,RGS19-Gao conf
OC(Cn1c2ccccc2c2ccccc21)C[n+]1cccc2ccccc21 (centres undefined),78,i,i,i,154[activator],i,123,i,i,141[activator],i,132[activator],199[activator]
CCC(=O)OC1(c2ccccc2)CCN(C)CC1C (centres undefined),i,i,i,i,i,i,nt,nt,nt,nt,nt,nt,nt
CCCCCCC[n+]1ccc(-c2cc[n+](CCCCCCC)cc2)cc1,i,i,i,i,i,13,115,i,i,i,i,i,i
O=c1[nH]c(=O)n(Cc2ccco2)c(O)c1C=NCc1cccs1,i,i,i,i,i,i,nt,nt,nt,nt,nt,nt,nt
N/C(=N\N=C\c1ccc(O)cc1O)N[N+](=O)[O-],i,i,i,i,i,-23,84,i,i,i,i,i,i
Cc1c(C(c2ccc(F)cc2)c2c(O)c3ccccc3oc2=O)c(=O)n(-c2ccccc2)n1C (centres undefined),i,i,i,46,38,i,67,i,i,i,i,i,i
CC(C)N1C(=O)CC2(CC[N+](C)(CCOC(=O)C(O)(c3ccccc3)c3ccccc3)CC2)C1=O (centres undefined),i,32,i,32,27,25,nt,i,i,i,i,i,i
CCOP(=S)(OCC)SCC(=O)NC(C)(CC)C(=O)O (centres undefined),i,i,i,i,i,-105,74,i,i,i,i,i,i
CC(=Nc1ccc2c(c1)CCC2)c1c(O)n(-c2ccccc2)c(=O)[nH]c1=O,i,i,nt,i,?,i,nt,nt,nt,nt,nt,nt,nt
O=c1[nH]c(=S)n(Cc2ccco2)c(O)c1C=NCc1cccs1,nt,nt,i,nt,nt,nt,nt,i,i,53,74,66,47
CN1CCN(c2ccc([N+](=O)[O-])cc2Cl)CC1,i,i,i,55,49,i,78,i,i,i,i,i,i
CC1CN(c2cc([N+](=O)[O-])ccc2Cl)CC(C)N1 (centres undefined),i,i,i,i,i,i,nt,nt,nt,nt,nt,nt,nt
N#CC12CNCC1CN=N2 (centres undefined),i,i,nt,i,?,i,nt,nt,nt,nt,nt,nt,nt
Cc1ccc(S(=O)(=O)N2CCCCC2)cc1NC(=O)CN1CC=C(c2ccccc2)CC1,i,i,i,142[activator],i,i,118,i,i,i,i,i,i
O=c1c2ccccc2nc(Cc2ccccc2)n1-c1ccc(O)cc1,i,i,i,i,i,i,nt,nt,nt,nt,nt,nt,nt
Cc1nnc2ccc(N3CCN(C)CC3)nn12,i,i,i,144[activator],i,i,121,i,i,i,i,i,i
Clc1cc(Cl)cc(NC2=NCCS2)c1,i,-29,nt,17,?,-17,nt,i,i,i,i,i,i
C=CCN1CC[C@]23c4c5ccc(O)c4O[C@H]2C(=O)CC[C@@]3(O)[C@H]1C5,i,48,i,57,34,i,nt,i,i,i,i,i,i
COC(=O)C(O)(c1ccc(NC(=O)NC2CCCCC2)cc1)C(F)(F)F (centres undefined),83,175[activator],i,i,157[activator],i,nt,i,i,59,i,73,i
O=C1NC2NC(=O)N([N+](=O)[O-])C2N1 (centres undefined),i,i,nt,i,?,i,nt,nt,nt,nt,nt,nt,nt
CC12CN3CN(C1)CC(c1ccccc1)(C3)C2=O,i,i,i,i,i,i,nt,nt,nt,nt,nt,nt,nt
CN1CCN(c2cc([N+](=O)[O-])ccc2Cl)CC1,i,i,i,i,i,i,nt,nt,nt,nt,nt,nt,nt
CN(C)C(=O)Oc1ccc(Cl)c2cccnc12,i,i,i,57,i,i,75,i,i,i,i,i,i
CC12CCCCC1=NC(c1ccc(Br)cc1)N2O (centres undefined),i,i,i,i,i,i,nt,nt,nt,nt,nt,nt,nt
CC1CN(c2ccc([N+](=O)[O-])cc2Cl)CCN1 (centres undefined),nt,11,i,9.2,7.2,1.8,nt,i,i,i,i,i,i
SMILES,Avidin fluor,RGS4-Gao reg,GSH fluor,RGS8-Gao,RGS7-Gao,RGS16-Gao,RGS-Gao,Biotin-avidin,RGS8-Gao single,RGS7-Gao single,RGS16-Gao conf,RGS4-Gao confirm,RGS19-Gao conf
Cc1cccc(N2C(=O)NC(=O)/C(=C\c3cccn3-c3ccc(Cl)cc3)C2=O)c1,402,i,i,i,233[activator],i,129,nt,nt,nt,nt,nt,nt
CC1C(C)N1CC(O)Cn1ccnc1[N+](=O)[O-] (centres undefined),i,i,nt,i,?,i,nt,nt,nt,nt,nt,nt,nt
Cc1ccc(C(=O)N[C@@H](C)CN2C3=NC[C@H](Cc4ccccc4)N3C[C@H]2Cc2ccc(O)cc2)cc1Br,i,i,nt,i,?,i,nt,nt,nt,nt,nt,nt,nt
COc1ccc(C(=O)C2(C)N(O)C(C)C(c3cccs3)=[N+]2[O-])cc1 (centres undefined),i,i,i,i,i,i,nt,nt,nt,nt,nt,nt,nt
Clc1ccccc1CN1CCN(c2cccc3[nH]ccc23)CC1,i,i,nt,i,?,i,nt,nt,nt,nt,nt,nt,nt
O=C(Nc1ccccc1)c1cc([N+](=O)[O-])ccc1N1CCNCC1,i,i,i,59,?,i,89,i,i,i,i,i,i
CCOP(=O)(OCC)C(O)c1ccc(OC)cc1 (centres undefined),nt,nt,nt,nt,nt,nt,nt,i,i,i,i,i,i
COC(=O)C(O)(c1ccc(NC(=S)NC(=O)c2ccc(Cl)cc2Cl)cc1)C(F)(F)F (centres undefined),i,i,i,i,i,i,nt,nt,nt,nt,nt,nt,nt
COc1ccc(C(O)P(=O)(OC(C)C)OC(C)C)cc1 (centres undefined),i,i,nt,i,?,i,nt,nt,nt,nt,nt,nt,nt
CN(C)C(=O)Oc1c(Cl)cc(Cl)c2ccccc12,i,i,i,i,i,i,nt,nt,nt,nt,nt,nt,nt
O=C(NC12CC3CC(CC(C3)C1)C2)OC1CN2CCC1CC2 (centres undefined),i,167[activator],nt,i,?,i,nt,i,i,i,i,i,i
O=C(Cc1ccccc1)N1CCN(C/C=C/c2ccccc2)CC1,i,-8.3,i,29,7.9,-0.6,nt,i,i,i,i,i,i
O=C1CCCC2C3CCCN4CCCC(CN12)C34 (centres undefined),i,i,i,i,i,i,nt,nt,nt,nt,nt,nt,nt
CCN1CCN(C(=O)COc2ccc(S(=O)(=O)N(C)Cc3ccccc3)cc2)CC1,i,i,i,i,i,24,82,i,i,i,i,i,i
